From PubChem
The list is not random: actives were taken first. Their share in the collection is about 1.1%.
Tb PGK inh: T. brucei PGK inhibition; P07378; PGK/GAPDH coupled, Kinase-Glo luminescence, 60 min; Potency, µM (highest dose often 57.5 µM), inactives show at the highest dose activity change, negative = inhibition, actives largely listed as inhibitors; 0.043% of 380,000 active; AID 602233; further: nearly all actives have a fitted effect of over 60% in size
Target sequence (P07378 whole entry, looked up): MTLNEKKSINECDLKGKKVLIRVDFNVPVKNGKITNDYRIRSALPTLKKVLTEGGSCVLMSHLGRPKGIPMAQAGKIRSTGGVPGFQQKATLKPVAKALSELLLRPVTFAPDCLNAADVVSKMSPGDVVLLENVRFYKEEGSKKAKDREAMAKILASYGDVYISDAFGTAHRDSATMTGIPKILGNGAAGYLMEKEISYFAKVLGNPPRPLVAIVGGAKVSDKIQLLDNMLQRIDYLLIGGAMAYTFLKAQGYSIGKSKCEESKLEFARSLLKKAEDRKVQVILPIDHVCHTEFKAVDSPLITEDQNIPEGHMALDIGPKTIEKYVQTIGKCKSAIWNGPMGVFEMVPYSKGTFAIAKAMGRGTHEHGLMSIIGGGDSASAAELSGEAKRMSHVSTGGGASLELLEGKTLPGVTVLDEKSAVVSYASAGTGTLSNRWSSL
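Luminescent ATP detection (Kinase-Glo Plus) follows a 60-minute room-temperature incubation, with wells lacking PGK as controls. Buffer: 100 mM TEA (pH 7.6), 5 mM MgCl2, 0.01% Tween-20. Coupling enzyme GAPDH (100 nM final) supplies unstable 1,3-BPG in-well.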
GLS inh: glutaminase GLS (human) inhibition. O94925. GLS enzymatic activity, qHTS titration. Potency, µM (series often up to 45.5 µM), inactives show at the highest dose activity change, negative = inhibition, most hits filed as inhibitors. 0.21% of 410,000 active
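Compounds were pin-transferred onto hKGA, after which L-glutamine (1 mM solution) and a detection mix of glutamate oxidase, HRP and Amplex Red were added. Initial and 30 min RT fluorescence reads were collected.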
Pin1 inhibitor: inhibitors of human Pin1; Q13526; Pin1 FP peptide displacement, HiFluor488, 10 min; Potency, µM (highest dose often 115 µM), for inactives: at the top dose activity, negative = inhibition, usual class: inhibitors; 0.009% of 390,000 active; AID 504891; active means well fitted inhibition curve with a large enough effect in the polarisation, with a control signal flat, not every such curve was filed as active; inconclusive means small, poorly fitted or top-dose-only effect, or effect the other way, or a change in a side signal; inactive means no such curve, though single readings can be large or run the other way; the % refers to the polarisation
Target sequence (Q13526 whole entry, looked up): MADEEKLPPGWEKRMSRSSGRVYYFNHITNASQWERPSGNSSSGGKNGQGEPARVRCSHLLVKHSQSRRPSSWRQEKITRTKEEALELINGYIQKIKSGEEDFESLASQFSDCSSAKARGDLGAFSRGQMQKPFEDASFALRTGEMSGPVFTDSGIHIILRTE
Tb PFK inh: inhibitors of T. brucei phosphofructokinase | T. brucei PFK, ADP-Glo luminescence | Potency, µM (highest dose often 57.5 µM), without a hit: at the top dose activity, negative = inhibition, most hits filed as inhibitors | 0.17% of 330,000 active | O15648;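 further: 0% = uninhibited 1x PFK enzyme wells and -100% = no-enzyme wells; nearly all actives have a fitted effect of over 60% in size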
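In TEA buffer at pH 8.0 with 5 mM MgCl2, enzyme (1.25 nM) converted F6P (0.5 mM) and ATP (0.1 mM) for 45 min at room temperature. ADP product was read by luciferase luminescence.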
VDR inhibitor: blocks the human vitamin D receptor | P11473 | VDR-SRC2-3 peptide fluorescence polarization, 2 h | Potency, µM, inactives show max response, negative = inhibition, actives largely listed as inhibitors | 0.93% of 400,000 active
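After 23 nl compound addition and a short centrifugation, plates sat for 2 hours at ambient temperature; polarization of fluorescence then indicated loss of VDR binding to peptide SRC2-3.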
The depositor's hits bear a star; i = inactive; ? = inconclusive; . = no result shown; ! = not active in a repeat; [ ] = dose if it differs, or a comment. Unless noted, the call rests on the fitted dose curve; in most records, active means well fitted curve in the direction sought with a large enough effect; inconclusive means small, poorly fitted or top-dose-only effect, or another doubt; inactive means no such curve, though single readings can be large; an effect the other way counts as inactive or inconclusive. Unless noted, on the % scale 0 is the no-effect control and ±100 the full control effect; potency means the concentration at half of the fitted maximal effect.

SMILES	Tb PGK inh	GLS inh	Pin1 inhibitor	Tb PFK inh	VDR inhibitor
O=C(NCc1nc2ccccc2[nH]1)c1cccc(Cl)c1	-9.0%	0.2%	9.0%	.	-4.0%
Nc1nc(=S)c2ncn(C3OC(CO)C(O)C3O)c2[nH]1 (stereo unspecified)	?	155.4%	.	?	70.8µM*
CC(C)c1ccc(C2NC(=O)c3c(sc4c3CCN(C)C4)N2)cc1 (stereo unspecified)	-9.6%	15.8µM*	?	.	-19.7%
Cc1ccc(NC(=O)c2nc(S(=O)(=O)Cc3ccccc3C)ncc2Cl)cc1C	-2.3%	0.0%	75.9%	-0.7%	?
CC(=O)c1ccc(NC(=S)N2CCN(c3cccc(Cl)c3)CC2)cc1	-17.7%	2.0%	-4.2%	-14.5%	-0.1%
CC(=O)Nc1ccc(SCC(=O)N(C)CC(=O)Nc2ccccc2Cl)cc1	i	-9.2%	11.9%	-11.7%	79.4µM*
Cc1cc(N2C(=O)c3ccccc3C2=O)no1	.	.	2.9%	.	.
CCOC(=O)N1CCN(c2cc(NCCC(=O)O)c3c4c(onc24)-c2ccccc2C3=O)CC1	?	17.8µM*	?	-16.7%	?
N#C/C(=C/c1ccc(N2CCOCC2)o1)c1ccc(Br)cc1	-6.0%	-0.4%	?	-18.6%	35.5µM*
Cc1ccc(C)n1-c1sc2c(c1C#N)CCCC2	-2.3%	7.6%	-0.3%	5.1%	7.9%
CCOC(=O)C1=C(C)N=c2s/c(=C/c3ccc(OCC(=O)O)cc3)c(=O)n2C1c1cc(OC)c(OC)c(OC)c1 (stereo unspecified)	-16.3%	-16.3%	24.7%	-11.4%	?
O=C(O)C1=CCC=CC1C(=O)O (stereo unspecified)	12.6µM*	11.2µM*	.	.	.
CCC1NC(=O)C(NC(=O)c2ncccc2O)C(C)OC(=O)C(c2ccccc2)NC(=O)C2CC(=O)CCN2C(=O)C(Cc2ccccc2)N(C)C(=O)C2CCCN2C1=O (stereo unspecified)	.	-2.9%	.	.	?
CN(c1ccccc1)S(=O)(=O)c1cc(C(=O)NCc2ccco2)ccc1Cl	-6.2%	-0.1%	.	.	.
NC(=S)NNC(=O)Nc1ccc(Cl)c(Cl)c1	-6.7%	9.3%	1.6%	16.9µM*	?
COc1ccc(-c2nc(CS(=O)CC(=O)NCCN3CCCCC3C)c(C)o2)cc1OC (stereo unspecified)	-1.8%	-0.8%	-14.2%	1.4%	-5.2%
CCOC(=O)c1ccc(N2CSC3=C(C#N)C(c4ccc(OC)cc4OC)CC(=O)N3C2)cc1 (stereo unspecified)	0.4%	1.4%	9.2%	-18.5%	-16.0%
CN(C)C(=S)N=c1ssc(=S)n1Cc1ccccc1	-0.9%	2.2%	-0.7%	.	39.8µM*
N=C(N)S/C=C\C(=O)O	.	.	.	.	28.2µM*
O=C(Nc1ccccc1Cl)c1c(F)c(F)c(F)c(F)c1F	-10.9%	-7.0%	-6.9%	.	-14.7%
CC1=C(/C=C/C(C)=C\C=C\C(C)=C\C(=O)O)C(C)(C)CCC1	.	.	.	.	56.2µM*!
S=c1[nH]nc(-c2ccc(Cl)cc2Cl)n1Cc1ccccc1	-12.3%	?	-9.7%	-1.3%	28.2µM*
Cc1nn(C)c(C)c1C1C(C#N)=C(N)Oc2n[nH]c(C)c21 (stereo unspecified)	-10.2%	18.9%	-7.0%	0.1%	-0.8%
CS(=O)(=O)c1ccc2c(c1)sc1nc(=O)c(/C=C3/C=CC(=O)C(O)=C3)c(N)n12	12.6µM*	-7.8%	?	-13.3%	19.0%
CSc1ccc(/C=N/Nc2cccc(C(=O)O)c2)cc1	?	27.2%	19µM*	-12.6%	-2.3%
SMILES	Tb PGK inh	GLS inh	Pin1 inhibitor	Tb PFK inh	VDR inhibitor
CCOC(=O)c1sc2cccc(F)c2c1S(=O)(=O)N1CCN(c2cccc(Cl)c2)CC1	i	5.4%	3.4%	.	-1.0%
CC(=O)N=c1nc(-c2ccccc2)n(-c2ccccc2)s1	.	.	5.1%	.	-20.8%
O=C(N/N=C/C=C/c1ccco1)c1cccc([N+](=O)[O-])c1	i	-8.3%	?	-3.7%	-2.0%
CN(C)c1cccc2c(S(=O)(=O)Nc3ccccn3)cccc12	-5.4%	38.7%	-3.2%	0.3%	4.0%
CCc1ccc(-c2cc(C)no2)cc1S(=O)(=O)Nc1ccc(Cl)cc1	-0.7%	9.0%	-0.7%	.	12.7%
O=C(CCO)c1ccc(O)cc1	?	7.94µM*	?	?	-13.1%
CCCC(=O)Nc1ncnc2c1ncn2C1OC2COP(=O)(O)OC2C1OC(=O)CCC (stereo unspecified)	.	-11.3%	.	.	7.1%
CCC(=O)NC1=C(Nc2ccc(N)cc2)C(=O)c2ccccc2C1=O	-17.9%	7.08µM*	0.4%	-8.8%	-10.7%
CC(=O)N[C@@H](CSC/C=C(\C)CC/C=C(\C)CC/C=C(\C)CCC=C(C)C)C(=O)O	.	.	.	.	35.5µM*!
Cc1ccc(NC(=O)c2cc(N3C(=O)C=CC3=O)ccc2Cl)cc1C	-2.2%	-6.8%	5.8%	-14.0%	35.5µM*
O=C(Nc1ccc2nc(-c3ccco3)c(-c3ccco3)nc2c1)NC1CC1	?	85.8%	.	-3.4%	70.8µM*
Cc1cn(C2CC3OCC(NC(=O)C(NC(=O)OC(C)(C)C)C(C)OCc4ccccc4)C3O2)c(=O)[nH]c1=O (stereo unspecified)	.	.	-10.1%	.	-1.1%
COc1c(/C=C2\SC(=Nc3ccccc3Cl)NC2=O)cccc1[N+](=O)[O-]	-3.6%	5.9%	0.3%	11.5%	-17.2%
Cc1cc(O)c(C(=O)/C=C/c2cccc([N+](=O)[O-])c2)c(=O)o1	-10.5%	1.4%	?	-3.2%	-16.8%
Cc1ccc(S(=O)(=O)NC(=O)C2(C)CCN2C(=O)c2cccc(F)c2)nc1 (stereo unspecified)	.	-6.3%	.	.	.
O=C(/C=C/c1cccc([N+](=O)[O-])c1)OCC(=O)c1ccccc1	0.7%	5.7%	-0.3%	-1.3%	-8.6%
C[C@@H]1CN(c2c(F)c(F)c3c(=O)c(C(=O)O)cn(C4CC4)c3c2F)C[C@H](C)N1	-8.3%	0.7%	-3.6%	-2.7%	15.8%
CCCCC(=O)/C=C/n1c(=S)oc2ccccc21	-1.6%	-6.3%	2.7%	-2.1%	12.6µM*
Cc1ccc(NC(=O)c2cc(N3C(=O)C=CC3=O)ccc2N2CCOCC2)cc1	9.7%	?	10.0%	?	28.2µM*
COc1cc(OC)c(C2CC(=O)N3CN(c4ccccc4)CSC3=C2C#N)cc1OC (stereo unspecified)	i	14.6%	-5.7%	-25.2%	10µM*
CCN(CC)C(=O)c1nn(-c2ccc(OC)cc2)c(=O)c2c(N)scc12	.	.	-16.5%	.	.
CCOC(=O)C1=C(C)C(c2ccc(OC)cc2)NC(=S)N1 (stereo unspecified)	i	?	-6.5%	-2.5%	28.2µM*
CCCS(=O)(=O)NC(=O)C1(C)CCCN(C(=O)C(C)(C)Oc2ccc(Cl)cc2)C1 (stereo unspecified)	.	-2.5%	.	.	.
COc1ccc(N(C(=O)COc2ccc(Br)cc2)S(=O)(=O)c2ccc(C)cc2)cc1	i	1.2%	9.0%	.	-1.6%
CCCC[C@@]1(C2CCCC2)Cc2cc(OCC(=O)O)c(Cl)c(Cl)c2C1=O	-1.6%	-1.1%	?	-6.8%	50.1µM*!
